The entries come from a sample that favours hits as a whole.
Sm TGR block = qHTS Assay for the Inhibitors of Schistosoma Mansoni Peroxiredoxins; Schistosoma mansoni thioredoxin glutathione reductase (TGR), Q962Y6; purified TGR, DTNB reduction, TNB absorbance 405 nm; Potency, µM (highest dose often 114 µM), for inactives: at the top dose activity change, negative = inhibition, actives largely listed as inhibitors; hit rate 3% among 360,000; note: potency is the fitted concentration of half-maximal effect; % is set by controls: 0 for no effect and ±100 for the full control effect; nearly all actives have a fitted effect of over 60% in size
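Kinetic colorimetric format: TGR-catalysed, NADPH-driven DTNB reduction monitored via TNB absorbance. Enzyme dispensed at 20 nM; compound exposure 15 min at room temperature before reaction start.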
Giardia FBPA inh = qHTS Assay for Inhibitors of Fructose-1,6-bisphosphate Aldolase from Giardia Lamblia | purified Giardia FBPA | AID 2451, 2010 | hit rate 0.71% among 290,000 | A8B2U2 | Potency, µM (highest dose often 59.6 µM), for inactives: at the highest dose activity, negative = inhibition, hits mostly inhibitors; note: potency is the fitted concentration of half-maximal effect; % is set by controls: 0 for no effect and ±100 for the full control effect; nearly all actives have a fitted effect of over 55% in size
Target sequence (A8B2U2 whole entry, looked up): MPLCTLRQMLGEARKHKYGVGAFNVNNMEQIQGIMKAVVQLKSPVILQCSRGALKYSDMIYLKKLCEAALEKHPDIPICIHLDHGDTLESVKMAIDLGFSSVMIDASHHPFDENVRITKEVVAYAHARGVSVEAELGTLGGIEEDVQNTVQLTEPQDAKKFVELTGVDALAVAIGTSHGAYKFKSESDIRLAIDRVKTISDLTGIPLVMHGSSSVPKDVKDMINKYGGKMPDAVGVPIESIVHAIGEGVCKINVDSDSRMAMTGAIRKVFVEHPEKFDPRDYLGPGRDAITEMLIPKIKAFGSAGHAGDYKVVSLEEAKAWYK
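40 nM FBPA preincubated 10 min at RT with compound (up to 57.5 uM final), then substrate plus GAPDH/TPI/NAD/arsenate coupling and diaphorase/resazurin added. Fluorescence read after 20 min at RT, 525/598 nm.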
LmPK inh = qHTS Assay for Inhibitors of Leishmania Mexicana Pyruvate Kinase (LmPK). hit rate 0.37% among 290,000. Q27686. AID 1721, 2009. purified LmPK, Kinase-Glo ATP luminescence, 1 h. Potency, µM (highest dose often 57.5 µM), for the others: at the highest dose activity change, negative = inhibition, most hits filed as inhibitors; note: potency is the fitted concentration of half-maximal effect; % is set by controls: 0 for no effect and ±100 for the full control effect
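qHTS format; LmPK 0.1 nM; substrates PEP 0.5 mM and ADP 0.1 mM. One-hour room-temperature incubation, then coupled luciferase luminescence; 0.5 nM enzyme wells mark activation.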
Shiga toxin inh = A qHTS for Small Molecule Inhibitors of Shiga Toxin. Vero cells, Shiga toxin protein synthesis inhibition reporter. inhibition, % at 38.7 µM. hit rate 9.2% among 290,000; in the data active = inhibition mostly above about 28%, no sharp cut-off; inactive = mostly below about 43%; note: 0% is about no effect
TbPYK inhibitor = qHTS of Trypanosoma Brucei Inhibitors | hit rate 0.12% among 410,000 | pyruvate kinase (Trypanosoma brucei), Q57TT1 | AID 624173, 2012 | TbPYK enzyme, Kinase-Glo Plus ATP luminescence, 45 min | Potency, µM (doses to about 76.8 µM), for inactives: at the top dose activity, negative = inhibition, most hits filed as inhibitors; note: potency is the fitted concentration of half-maximal effect; % is set by controls: 0 for no effect and ±100 for the full control effect; nearly all actives have a fitted effect of over 50% in size
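Readout: single end-point luminescence (Kinase-Glo Plus, 10 min). Reaction conditions were TbPYK/substrate plus 130 uM ADP, 45 min at RT, pH 7.2 TEA buffer. No-enzyme wells served as controls, and data were normalized before concentration-response fitting.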
CHX counter = Cycloheximide Counterscreen for Small Molecule Inhibitors of Shiga Toxin | max response, % | cell reporter, cycloheximide protein synthesis inhibition counterscreen | hit rate 12% among 300,000; in the data active = max response mostly above about 13%, no sharp cut-off; inactive = mostly below about 14%; note: read at 38.3 µM for the half of the compounds with a filed dose; 0% is about no effect
* = called active by the depositor; u = inconclusive; x = no result shown; + = active, no number; [ ] = dose if it differs, or a comment. Unless noted, calls come from the whole dose curve; as a rule, active = well fitted curve in the direction sought with a large enough effect; inconclusive = small, poorly fitted or top-dose-only effect, or another doubt; inactive = no such curve, though single readings can be large; an effect the other way counts as inactive or inconclusive.

SMILES | Sm TGR block | Giardia FBPA inh | LmPK inh | Shiga toxin inh | TbPYK inhibitor | CHX counter
CC(=O)N1CCCN(C(=O)c2ccc3nc(Cc4ccccc4F)oc3c2)CC1 | -17% | x | -9% | 23 | 0% | 14*
Cc1nn2c(=O)cc(COC(=O)c3ccccc3NC(=O)c3cccs3)nc2s1 | -6% | x | x | x | -2% | x
CC(NC(=O)c1cccc(NC(=O)c2nsc3ccccc23)c1)c1ccccc1 (stereo not drawn) | -10% | x | x | x | 0% | x
COCCCNC(=O)CCCC(=O)NCCCOC | -7% | 4% | -2% | -15 | 5% | -6
COc1ccc(C(=O)Nc2nnc(SCC(=O)NCc3ccco3)s2)c(OC)c1 | -1% | x | -1% | 33* | 5% | 35*
CCCCNc1nc(C)nc2c1nc(-c1ccccc1)n2CCN1CCCC1 | x | 3% | x | x | x | x
O=C(NCC(c1ccco1)N1CCCC1)c1cn(-c2ccccc2)nc1-c1ccc(F)cc1 (stereo not drawn) | 18% | x | x | x | -1% | x
C=CCOC(=O)N[C@@H](Cc1ccccc1)/C(C(=O)OC)=C(\C)NCc1ccccc1 | x | -1% | x | x | x | x
Cc1ccc(-c2cn(-c3ccccc3F)c(=S)[nH]2)cc1 | -11% | 10% | -8% | 68* | u | 42*
COc1cccc(/C=N/NC(=O)CNC(=O)C(c2ccccc2)c2ccccc2)c1O | 4% | -13% | 0% | 71* | -2% | 38*
Oc1ccc2ccccc2c1CN1CCN(c2ccccc2)CC1 | 2.8µM* | -13% | 0% | 11 | 2% | -6
CN1C(=O)c2ccc(N3CCCC3)cc2C1=O | -22% | -9% | 0% | 55* | -7% | 15*
Cc1cc(O)c(C2=Nc3ccccc3SC(c3ccc(Cl)cc3)C2)c(=O)o1 (stereo not drawn) | -15% | -9% | 2% | 34* | -12% | 48*
O=c1oc(-c2cc3ccccc3o2)nc2sc3c(c12)CCCC3 | 1% | -3% | 0% | 36 | -8% | 19
NS(=O)(=O)c1cccc(C(=O)N2CCCc3ccccc32)c1 | x | x | x | x | 0% | x
O=C(CSc1nnc(Nc2ccccc2)s1)NCc1ccco1 | u | 0% | -2% | 1 | -2% | 3
COc1ccc(NC(=O)c2cc(CC(C)C)on2)cc1OC | -5% | 8% | -1% | + | 2% | 42*
CC(Sc1nnnn1C)C(=O)Nc1ccccc1 (stereo not drawn) | 7% | 0% | 0% | 41 | 5% | -1
CC(=O)NC1C(OCc2ccccc2)OC2COC(c3ccccc3)OC2C1OCC(=O)O (stereo not drawn) | 7%[57.1 µM] | 1% | -5% | 33 | -15% | 41*
O=[N+]([O-])c1ccc(/C=N/NC(=S)Nc2ccc(Cl)cc2Cl)s1 | 45µM* | -27% | -4% | 22 | -5% | 11
Cc1ccc(-c2noc(CNS(=O)(=O)c3ccccc3)n2)cc1 | 4% | x | 0% | 39* | -6% | 43*
C/C(=N\NC(=O)c1ccco1)c1ccc(-c2ccccc2)cc1 | -20% | 8% | -2% | 108* | -2% | 23*
COC(=O)C(O)(c1ccc(NC(=O)Oc2ccccc2)cc1)C(F)(F)F (stereo not drawn) | -8% | 1% | -1% | -2 | -2% | -3
c1ccc(C2COC(c3cccs3)=N2)cc1 (stereo not drawn) | -2% | 6% | 3% | 39 | -5% | 23*
Cc1csc(NC(=O)CSc2nc3ccccc3s2)n1 | 0% | 1% | 4% | 24 | -2% | -1
SMILES | Sm TGR block | Giardia FBPA inh | LmPK inh | Shiga toxin inh | TbPYK inhibitor | CHX counter
Clc1ccc2nc(-c3ccccc3)cn2c1 | -20% | -19% | u | 44* | u | 34*
Cc1[nH]n(C(N)=S)c(=O)c1N=Nc1ccc(Br)cc1 | -5% | 20% | 10% | 42* | -6% | 27*
CC(C)OCCCNC(=O)CN1C(=O)COc2ccc(S(=O)(=O)N3CCOCC3)cc21 | -1% | x | x | x | -3% | x
C=CCn1c(=NC(=O)C2CC2)sc2cc(NC(C)=O)ccc21 | 0% | -2% | 9% | 42 | 2% | 28*
CCN1CCN(C(=O)/C=C/c2ccccc2[N+](=O)[O-])CC1 | x | -1% | 1% | 29 | 2% | 14
CCOC(=O)/C=C/COc1ccccc1[N+](=O)[O-] | 2% | 1% | 3% | 102* | 8% | 47*
CCc1ccccc1-n1c(-c2ccncc2)n[nH]c1=S | -7% | 7% | 13µM* | -8 | 25µM* | 6
N#CC1=C(N)C(C#N)(C#N)C(c2cccnc2)C2CCCC=C12 (stereo not drawn) | -26% | 4.5µM* | -3% | -4 | x | -8
Cn1nc(Oc2ncc(C(F)(F)F)cc2Cl)cc1C(F)(F)F | 10% | 2% | 8% | 18 | -13% | 14
CCc1ccc2[nH]c(=O)c(CN(CC3CCCO3)C(=S)NCc3ccco3)cc2c1 (stereo not drawn) | -20% | -14% | 2% | 8 | -14% | 22*
O=C(NCC(=O)N1CCN(C/C=C/c2ccccc2)CC1)c1ccc(Br)cc1 | x | x | x | x | -1% | x
Cc1cc(N2CCCC2)ccc1/C=C1\NC(=S)N(C)C1=O | -14% | -26% | -4% | 28 | -18% | 21*
CC(=C/c1ccc(C(C)C)cc1)/C=N/NC(=O)CSc1ccccn1 | -2% | 4% | 3% | 157* | -1% | 71*
CCn1nc(C)c(/C=N/NC(=S)Nc2ccc(Cl)cc2Cl)c1C | 0% | -4% | 7% | + | -6% | 11
O=c1c2ccccc2sn1-c1ccc(F)cc1 | -15% | x | x | x | 8.9µM* | x
N=C1SCC(=O)N1c1ccccc1Cl | 16% | -10% | -6% | -9 | 4% | -1
Cc1cc(C)cc(C(=O)NCCC(=O)NCc2cc(=O)n(C)c(=O)n2C)c1 | 4% | 5% | 1% | -4 | 2% | -3
Nc1nc(-c2cccnc2)nc2sc3c(c12)CCCC3 | x | -19% | -6% | 89 | 2% | 31*
CCOC(=O)c1cccc(NC(=O)c2cc3c(Cl)nc4ccc(C)cc4c3s2)c1 | -4% | x | x | x | 0% | x
CC(C)COCc1ccc(O)c2ncccc12 | 16µM* | u | 6% | -4 | 3% | -3
Cc1nn(C)cc1NC(=O)c1cc2nc(-c3ccco3)cc(C(F)(F)F)n2n1 | 6% | -3% | -2% | -6 | 4% | 6
CC(=O)Oc1ccc(/C=N/NC(=S)Nc2ccccc2)cc1 | -16% | 2% | -7% | 35 | -13% | 53*

High-throughput results as filed in PubChem BioAssay.
